# GSH bead fluor = GSH bead compound fluorescence profile; actives 0.25% (n = 190,000); AID 1776; fluorescence (KMESF) at 10 µM; GSH beads flow cytometry, compound fluorescence 488/530 nm; active compounds read high; in the data active = fluorescence above about 89;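 note: glutathione beads carrying GST-tagged Bcl family fusion proteins plus one bare bead set; values are compound well signal with DMSO vehicle wells as background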
# EP2 modulator = EP2 receptor (human) modulation | induction, % at 25 µM | actives 0.83% (n = 260,000) | AID 940 | EP2-expressing cells, cAMP HTRF FRET, PGE2 co-stimulation;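 active = compounds whose cAMP rise, as percent of the full-agonist control response, exceeds 60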;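 note: rat C6 glioma line stably carrying human EP2 under a CMV promoter; the protocol text gives 20 µM as final concentration; 100% = response of wells given 1 µM PGE2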
# Target sequence (P43116 whole entry, looked up): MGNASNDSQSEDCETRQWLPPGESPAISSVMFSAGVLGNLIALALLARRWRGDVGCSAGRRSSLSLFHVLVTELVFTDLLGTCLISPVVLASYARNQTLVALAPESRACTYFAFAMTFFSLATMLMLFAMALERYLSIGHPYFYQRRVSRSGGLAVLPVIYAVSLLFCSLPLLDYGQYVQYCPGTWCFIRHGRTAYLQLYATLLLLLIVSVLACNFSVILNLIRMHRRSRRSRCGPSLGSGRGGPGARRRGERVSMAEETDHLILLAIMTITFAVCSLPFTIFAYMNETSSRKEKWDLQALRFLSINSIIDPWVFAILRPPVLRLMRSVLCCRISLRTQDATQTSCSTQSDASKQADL
# EP2 antag = inhibitors of human EP2 prostaglandin E2 receptor. C6 glioma cells expressing human EP2, cAMP TR-FRET; cells stimulated with saturating PGE2. actives 0.52% (n = 260,000). inhibition, % at 25 µM. P43116;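 active = percent inhibition above 40 after rounding to a whole number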;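 note: rat C6 glioma host cells with rolipram phosphodiesterase inhibitor present; the protocol text gives 20 µM as final concentration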
# HMGR II inh = E. faecalis class II HMG-CoA reductase inhibition; AID 1066; inhibition, % at 10 µM; actives 0.41% (n = 190,000); purified E. faecalis HMGR, NADPH absorbance 340 nm kinetic;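 active = inhibition above a set limit, the median over all tested compounds plus 3 SD, cut at about 9.5% in these data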;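 note: enzyme runs in reverse so mevalonate oxidation gives rising NADPH absorbance; 0% = complete reaction with DMSO and 100% = background rate lacking mevalonate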
# Avidin bead fluor = avidin bead compound fluorescence profile; actives 0.38% (n = 220,000); Avidin beads, compound fluorescence 488/530 nm, flow cytometry; active compounds read high; fluorescence (KMESF) at 10 µM; AID 1775; in the data active = fluorescence above about 47
# Active calls of the source: *; x = no result given; ! = repeats disagree. Only some compounds are listed: those with a hit (about 2.1% of all), similar ones and a draw of the others.
SMILES,GSH bead fluor,EP2 modulator,EP2 antag,HMGR II inh,Avidin bead fluor
O=C(C1CCC(=O)N1Cc1ccccc1Cl)N1CCN(c2cccc(Cl)c2)CC1 (stereo unspecified),31,x,69*,2,8
Cc1nc(NC(=O)CSc2cc(C)c3ccccc3n2)c(Cl)cc1Cl,11,20,7,3,9
CCOc1ccc(C(=O)Nc2nnc(CCc3ccccc3)s2)cc1OCC,x,5,5,x,x
Cc1ccc(NC(=O)/C(=C/c2ccco2)c2ccccc2)c(C)c1,62,65*,5,0,11
CCOc1ccc2ccccc2c1CNCCN1CCOCC1,55,1,3,10*,10
CC(C)Oc1ccc(N2CC(C(=O)OCC(=O)Nc3ccccc3F)CC2=O)cc1 (stereo unspecified),x,-15,9,x,x
CCOC(=O)C1=C(C)NC2=C(C(=O)CC(C)(C)C2)C1c1coc2ccccc2c1=O (stereo unspecified),19,1,11,-1,60*
COc1cc(C(=O)Nc2nc3c(Cl)c(Cl)ccc3s2)cc(OC)c1OC,x,-44,9,x,x
COc1cccc(-c2nnc(NC(=O)c3cc(OC)c(OC)c(OC)c3)s2)c1,x,-18,18,x,x
CCCn1c(C)cc(C(=O)COc2ccc(C)nc2[N+](=O)[O-])c1C,11,16,5,-9,12
CC(=O)NC1CC(C)(C)N(OC(C)=O)C(C)(C)C1,36,-2,4,-3,53*
O=C(COc1ncnc2ccccc12)N1CCN(S(=O)(=O)c2ccccc2)CC1,21,12,12,-2,12
Cc1cccc(C)c1NC(=O)Cn1nnnc1N,9,4,2,13*,21
CCn1cnc2c(oc3ccccc32)c1=O,11,-19,5,11*,15
COc1ccc(C(CC(=O)Nc2nccs2)n2cccc2)cc1 (stereo unspecified),12,13,18,-6,49*
O=C(Oc1ccc(Br)cc1)c1cncc(Br)c1,36,41,-3,1,89*
O=C(NC(=S)Nc1ccccc1)c1ccc(-c2ccccc2)cc1,23,-6,8,-6,15
C[C@@]12CCC(=O)C=C1CC[C@H]1[C@H]2[C@@H](O)C[C@]2(C)[C@@H]1CC[C@@]2(O)C(=O)COC(=O)C1CCCC1,x,-6,50*,x,x
COc1ccc([C@@H]2C[C@H](OC(=O)c3ccc4c(c3)OCO4)C(=O)N2C)cc1,x,-81,3,x,x
COC(=O)Cc1cc(=O)n2[nH]c(C)nc2n1,43,18,4,-5,5
COP(=O)(OC)c1nc(-c2cccc3ccccc23)oc1NCCc1ccccc1,4,46,7,-8,13
Nc1nc(N2CCOCC2)nc(N(c2ccccc2)c2ccccc2)n1,19,17,16,1,7
Cn1c(=O)c2[nH]c([C@@H]3CC(=O)C[C@H](c4nc5c([nH]4)c(=O)n(C)c(=O)n5C)N3)nc2n(C)c1=O,x,18,46*,x,x
C/C(=N\Nc1cc(C)nc(-c2ccccc2O)n1)c1ccccc1,10,11,4,1,16
S=c1[nH]nc(-c2cccnc2)o1,29,9,19,0,13
SMILES,GSH bead fluor,EP2 modulator,EP2 antag,HMGR II inh,Avidin bead fluor
CCn1nc(CC(=O)N[C@@H](C)Cn2nnc3ccccc32)c2ccccc2c1=O,x,-4,7,x,x
CN1[C@@H](C(=O)NC(C)(C)CO)C[C@@H](c2ccc(F)cc2)NS1(=O)=O,x,-14,x,x,x
CCC(=O)OC1(C)C(=O)C2=COC(c3ccc(OC)cc3)=CC2=C(Br)C1=O (stereo unspecified),x,-14,13,x,14
CCOc1ccc(-n2c(SCC(=O)N(C)C)nnc2-c2ccncc2)cc1,x,-8,11,x,x
Cc1ccc(NC(=O)CSc2nc3ccccc3n2CC(=O)N2CCCC2)cc1,x,-37,10,x,x
Cc1cc(C(C)(C)C)oc1C(=O)N1CCC2(CC1)NC(=O)c1ccccc1O2,x,-21,x,x,x
Cc1cc(=Nc2ccc3c(c2)c(N)cc(C)[n+]3C)nc(N)n1C,x,20,42*,x,x
OCCSc1nc(-c2ccccc2)nc2ccc(F)cc12,10,70*!,12,-1,12
CN1CCN(C(=O)CC2(CC(=O)O)CCCC2)CC1,12,20,2,13*,20
O=C(Nc1ccc(Cl)cc1)C1CCC(=O)N1Cc1ccccc1Cl (stereo unspecified),42,5,15,-4,14
COCCCNC(=O)c1c(NC(=O)c2ccccc2C)sc2c1CCCC2,x,-23,45*,x,x
CCOC(=O)c1ccc(-n2c(C)ccc2C)cc1,11,28,2,-8,5
CC(=O)NC(c1cccc([N+](=O)[O-])c1)c1c(OC(C)=O)ccc2ccccc12 (stereo unspecified),18,12,11,-2,20
O=C1C(Cl)=C(Sc2nnc3c4ccccc4c4ccccc4c3n2)C(=O)c2ccccc21,x,-46,58*,x,x
Cc1nc([N+](=O)[O-])c(Br)n1CC(=O)c1ccc(F)cc1,21,-18,8,-5,6
O=S(=O)(c1ccc(S(=O)(=O)N2CCOCC2)cc1)N1CCCCCC1,x,-20,9,x,x
CC(C)OC(=O)CSc1nc(C(C)C)nc2ccccc12,17,48,15,7,11
CCCn1c(=O)c(C(=O)NCCCCl)c(O)c2ccccc21,x,70*,19,x,x
O=C(COc1ccc(-c2ccccc2)cc1)N1CCN(C(=O)c2cccnc2)CC1,20,-14,6,-4,13
Clc1ccc(CN2CCCCCCC2)cc1,11,20,7,-9,8
OC(c1cc(-c2ccc(C(F)(F)F)cc2)nc(C(F)(F)F)c1)C1CCCCN1 (stereo unspecified),x,-30,54*,x,9
Oc1cc(-c2ccccc2)c2ccccc2c1,3,61*,7,-4,12
CCOc1ccc2[nH]c(=O)c(CN(Cc3cccs3)C(CC)c3nnnn3C3CCCC3)cc2c1 (stereo unspecified),x,62*,6,x,x
CCN(CC)c1ccc(/C=c2/sc3nnc(-c4ccccc4C)n3c2=O)cc1,86,12,48*,-1,34
CCSc1nc(-c2ccccc2)c(C#N)c(=O)[nH]1,37,45,50*,1,20
SMILES,GSH bead fluor,EP2 modulator,EP2 antag,HMGR II inh,Avidin bead fluor
CCOC(=O)CCC(NC(=O)CCC(=O)NC(CCC(=O)OCC)C(=O)OCC)C(=O)OCC (stereo unspecified),9,33,9,-2,4
COCCn1c(C)cc(C(=O)COc2ccc(C)nc2[N+](=O)[O-])c1C,21,-30,8,13*,9
CCn1c(COc2ccccc2C)nnc1SC,x,-7,15,x,x
CCC(CO)NCc1ccc(Br)cc1 (stereo unspecified),16,0,10,-6,10
O=C(c1nsc(N2CCCCC2)c1Cl)N1CCCCC1,x,-14,12,x,x
COc1ccccc1-c1nn2c(-c3ccco3)nnc2s1,16,-12,9,0,2
